SMILES strings stand for the structures. Records with an inconclusive call do not appear. Where a call stands in place of a potency, no number is given. The source made the active and inactive calls. Unless noted, calls come from the whole dose curve; as a rule, active = well fitted cell-killing curve with a large enough effect in the repeat runs; inconclusive = weak or mixed curves, or effect the other way; inactive = flat fitted curve, though single readings scatter.
Potency is the fitted concentration of half-maximal effect.

In the first experiment the target is Estrogen receptor beta (Homo sapiens) (UniProt Q92731). Description: qHTS assay to identify small molecule antagonists of the estrogen receptor beta (ER-beta) signaling pathway (AID 1259378; active = well fitted inhibition curve with a large enough effect in the signal ratio in the repeat runs, not every such curve was filed as active; the % refers to the signal ratio). To be noted: ER-beta-UAS-bla HEK293T, beta-lactamase FRET ratio, 16 h; series mostly up to 92.4 µM. In short, it runs like this: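 ER-beta-UAS-bla HEK293T cells in 2% charcoal-stripped FBS medium treated with compound plus 1nM final 17-beta-estradiol for 16 hr at 37C. Beta-lactamase reporter read by FRET substrate fluorescence after 2 hours at room temperature.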
Chain of Estrogen receptor beta (Homo sapiens) (Q92731 whole entry, looked up): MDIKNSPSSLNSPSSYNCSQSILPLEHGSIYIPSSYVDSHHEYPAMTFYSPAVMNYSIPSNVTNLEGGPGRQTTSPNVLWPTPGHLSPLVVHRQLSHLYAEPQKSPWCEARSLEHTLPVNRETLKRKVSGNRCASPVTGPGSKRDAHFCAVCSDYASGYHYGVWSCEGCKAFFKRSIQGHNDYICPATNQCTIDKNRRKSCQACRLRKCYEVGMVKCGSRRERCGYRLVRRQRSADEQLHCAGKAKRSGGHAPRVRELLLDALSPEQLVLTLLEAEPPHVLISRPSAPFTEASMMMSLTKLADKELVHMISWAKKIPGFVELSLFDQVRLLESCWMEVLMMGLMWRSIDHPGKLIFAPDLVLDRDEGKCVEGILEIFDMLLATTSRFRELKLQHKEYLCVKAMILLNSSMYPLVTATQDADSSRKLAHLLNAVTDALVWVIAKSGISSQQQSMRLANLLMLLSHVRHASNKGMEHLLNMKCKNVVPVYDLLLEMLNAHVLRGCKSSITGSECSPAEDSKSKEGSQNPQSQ
On the technique in general: Quantitative high-throughput screening tests each substance at several concentrations.
`COC(=O)CC(C(C)=O)C(=O)OC` (stereo not given): the Potency result is “inactive”.

As to `CC(C)(O)CCc1ccccc1`, the Potency result was “inactive”.

On to `C=C(C)c1ccccc1`, for which the Potency result was “inactive”.

Consider `Cc1cccc2sc(N)nc12`, for which the Potency result was “inactive”.

In the case of `CC(=O)Oc1cccc(O)c1`, the Potency result is “inactive”.

Consider `CCCOC(=O)c1c(Cl)c(Cl)c(Cl)c(Cl)c1C(=O)OCCC`, for which the Potency result was “inactive”.

With `CCc1ccc(C)cc1`, the Potency result was “inactive”.

On to `COC(OC)OC`, for which the Potency result is “inactive”.

Regarding `CCCCCCCCCCCCCCCCCC(=O)OCC(CC)CCCC` (stereo not given), the Potency result is “inactive”.

`CCCCCc1ccco1`: the Potency was 25.1 µM (active).

Turning to `CC(C)(O)c1coc(S(=O)(=O)NC(=O)Nc2c3c(cc4c2CCC4)CCC3)c1`, the Potency entry is “inactive”.

`Cc1ccc(N(CC2=NCCN2)c2cccc(O)c2)cc1`: the Potency entry is “inactive”.

Turning to `CCC(=O)OCc1ccc(OC)cc1`, the Potency result was “inactive”.

With `O=C(O)c1ccc(O)cc1O`, the Potency result was “inactive”.

Regarding `CN1C(CSCC(F)(F)F)Nc2cc(Cl)c(S(N)(=O)=O)cc2S1(=O)=O` (stereo not given), the Potency entry was “inactive”.

`CCCCOC(=O)CCCCC(=O)OCCCC`: the Potency result is “inactive”.

Consider `O=C(Nc1ccc(C(=O)O)c(O)c1)c1ccccc1`, for which the Potency entry was “inactive”.

As for `CC(=O)NCCO`, the Potency entry is “inactive”.

With `Cc1c(C2(c3cc(Br)c(O)c(Br)c3C)OS(=O)(=O)c3ccccc32)cc(Br)c(O)c1Br`, the Potency result is “inactive”.

With `CNCc1ccc(NC(=O)c2c[nH]c3c2C(=O)CCC3)cc1`, the Potency entry is “inactive”.

Regarding `CSSc1ccoc1C`, the Potency entry is “inactive”.

As for `Cc1ccc(Cl)cc1N`, the Potency entry is “inactive”.

Take `C[C@@H]1C[C@H]2[C@@H]3CCC4=CC(=O)C=C[C@]4(C)[C@@]3(F)[C@@H](O)C[C@]2(C)[C@@]1(O)C(=O)COP(=O)(O)O`: the Potency entry is “inactive”.

With `CCN(Cc1cccc(S(=O)(=O)O)c1)c1ccc(C(=C2C=CC(=[N+](CC)Cc3cccc(S(=O)(=O)O)c3)C=C2)c2ccc(O)cc2S(=O)(=O)[O-])cc1`, the Potency entry was “inactive”.

Test system in a further experiment: not listed separately
Briefly: qHTS assay to identify small molecule agonists of the androgen receptor (AR) signaling pathway in the presence of an antagonist - cell viability counter screen (AID 1259379). Note: nearly all actives have a fitted effect of over 25% in size. Particulars: MDA-kb2 viability, CellTiter-Fluor, 16 h; series mostly up to 92.4 µM. In short, it runs like this: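 Fluorescence from CellTiter-Fluor, added after 15 hr and read 1 hr later, gave cell viability. Cells were MDA-kb2 exposed to compounds (15 concentrations) in the presence of 3.0uM nilutamide at 37C, 0% CO2.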
As for `COC(=O)CC(C(C)=O)C(=O)OC` (stereo not given), the Potency result is “inactive”.

Turning to `CC(C)(O)CCc1ccccc1`, the Potency result is “inactive”.

On to `C=C(C)c1ccccc1`, for which the Potency result was “inactive”.

Take `Cc1cccc2sc(N)nc12`: the Potency result was “inactive”.

Take `Nc1cccc2c(N)cccc12`: the Potency entry was “inactive”.

Turning to `CC(=O)Oc1cccc(O)c1`, the Potency result was “inactive”.

With `CCCOC(=O)c1c(Cl)c(Cl)c(Cl)c(Cl)c1C(=O)OCCC`, the Potency result is “inactive”.

For the molecule `CCc1ccc(C)cc1`, the Potency result is “inactive”.

Regarding `COC(OC)OC`, the Potency entry is “inactive”.

As for `CCCCCCCCCCCCCOS(=O)(=O)O`, the Potency entry is “inactive”.

In the case of `Nc1ccc(F)cc1`, the Potency result is “inactive”.

Turning to `CCCCCCCCCCCCCCCCCC(=O)OCC(CC)CCCC` (stereo not given), the Potency entry was “inactive”.

Regarding `CC(=O)OCCC(C)CC(C)(C)C` (stereo not given), the Potency entry was “inactive”.

Take `CCCCCc1ccco1`: the Potency result is “inactive”.

Regarding `CC(C)(O)c1coc(S(=O)(=O)NC(=O)Nc2c3c(cc4c2CCC4)CCC3)c1`, the Potency result was “inactive”.

On to `Cc1ccc(N(CC2=NCCN2)c2cccc(O)c2)cc1`, for which the Potency result was “inactive”.

With `CC(=O)C(C)=O`, the Potency result is “inactive”.

Regarding `CC(C)N(C)C`, the Potency result was “inactive”.

`CCC(=O)OCc1ccc(OC)cc1`: the Potency entry is “inactive”.

`C[C@@H]1[C@H](O)[C@@H](C)/C=C/C=C\C=C\C=C\C=C\C=C\C=C\[C@H](O[C@@H]2O[C@H](C)[C@@H](O)[C@H](N)[C@@H]2O)C[C@@H]2O[C@](O)(C[C@@H](O)C[C@@H](O)[C@H](O)CC[C@@H](O)C[C@@H](O)CC(=O)O[C@H]1C)C[C@H](O)[C@H]2C(=O)O` (stereo in doubt): the Potency was 61.1 µM (active).

Turning to `O=C(NC(Cc1cc(=O)[nH]c2ccccc12)C(=O)O)c1ccc(Cl)cc1` (stereo not given), the Potency result was “inactive”.

As for `O=C(O)c1ccc(O)cc1O`, the Potency entry is “inactive”.

Regarding `CN1C(CSCC(F)(F)F)Nc2cc(Cl)c(S(N)(=O)=O)cc2S1(=O)=O` (stereo not given), the Potency result is “inactive”.

For the molecule `CCCCOC(=O)CCCCC(=O)OCCCC`, the Potency entry was “inactive”.

As for `O=C(Nc1ccc(C(=O)O)c(O)c1)c1ccccc1`, the Potency result is “inactive”.

Turning to `Cc1ccc(N(CCO)CCO)cc1`, the Potency entry was “inactive”.

In the case of `CC(=O)NCCO`, the Potency entry is “inactive”.

Consider `Cc1c(C2(c3cc(Br)c(O)c(Br)c3C)OS(=O)(=O)c3ccccc32)cc(Br)c(O)c1Br`, for which the Potency is 14.9 µM (active).

Take `C=Cc1ccc(OC(C)=O)cc1`: the Potency result is “inactive”.

For `Cc1ccc2c(c1)CCCN2`, the Potency entry is “inactive”.

As for `CNCc1ccc(NC(=O)c2c[nH]c3c2C(=O)CCC3)cc1`, the Potency result is “inactive”.

Turning to `CC(C)COC(=O)c1ccc(O)cc1`, the Potency entry is “inactive”.

As to `CSSc1ccoc1C`, the Potency result was “inactive”.

As for `Cc1ccc(Cl)cc1N`, the Potency result is “inactive”.

Consider `C[C@@H]1C[C@H]2[C@@H]3CCC4=CC(=O)C=C[C@]4(C)[C@@]3(F)[C@@H](O)C[C@]2(C)[C@@]1(O)C(=O)COP(=O)(O)O`, for which the Potency result is “inactive”.

Regarding `Cc1ccc2c(c1[N+](=O)[O-])C(=O)c1ccccc1C2=O`, the Potency entry is “inactive”.

On to `CC(C)(C(=O)c1cccnc1)c1cccnc1`, for which the Potency result was “inactive”.

Consider `CCN(Cc1cccc(S(=O)(=O)O)c1)c1ccc(C(=C2C=CC(=[N+](CC)Cc3cccc(S(=O)(=O)O)c3)C=C2)c2ccc(O)cc2S(=O)(=O)[O-])cc1`, for which the Potency is 16.6 µM (active).

Test system in another experiment: not listed separately
Description: qHTS assay to identify small molecule agonists of the estrogen receptor beta (ER-beta) signaling pathway - cell viability counter screen (AID 1259380). Note: nearly all actives have a fitted effect of over 30% in size. Particulars: ER-beta-bla HEK293T viability, CellTiter-Glo luminescence, 16 h; series mostly up to 92.4 µM. In short, it runs like this: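 Same-well viability counter screen. Cells: ER-beta-UAS-bla HEK293T, plated 6 hr before compound, in 2% charcoal-stripped FBS. Compound exposure 16 hr, 37C; viability by CellTiter-Glo luminescence after 30 min at room temperature.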
In the case of `CC(C)(O)CCc1ccccc1`, the Potency entry was “inactive”.

Consider `C=C(C)c1ccccc1`, for which the Potency entry is “inactive”.

`Cc1cccc2sc(N)nc12`: the Potency result was “inactive”.

For `Nc1cccc2c(N)cccc12`, the Potency was 4.86 µM (active).

In the case of `CC(=O)Oc1cccc(O)c1`, the Potency result was “inactive”.

Turning to `CCCOC(=O)c1c(Cl)c(Cl)c(Cl)c(Cl)c1C(=O)OCCC`, the Potency result was “inactive”.

For the molecule `CCc1ccc(C)cc1`, the Potency result was “inactive”.

Turning to `COC(OC)OC`, the Potency result was “inactive”.

For the molecule `CCCCCCCCCCCCCOS(=O)(=O)O`, the Potency was 54.5 µM (active).

For the molecule `Nc1ccc(F)cc1`, the Potency result is “inactive”.

Consider `CCCCCCCCCCCCCCCCCC(=O)OCC(CC)CCCC` (stereo not given), for which the Potency entry is “inactive”.

In the case of `CC(=O)OCCC(C)CC(C)(C)C` (stereo not given), the Potency entry is “inactive”.

`CC(C)(O)c1coc(S(=O)(=O)NC(=O)Nc2c3c(cc4c2CCC4)CCC3)c1`: the Potency result is “inactive”.

For `Cc1ccc(N(CC2=NCCN2)c2cccc(O)c2)cc1`, the Potency entry is “inactive”.

On to `CC(=O)C(C)=O`, for which the Potency entry was “inactive”.

In the case of `CC(C)N(C)C`, the Potency result is “inactive”.

Take `CCC(=O)OCc1ccc(OC)cc1`: the Potency result was “inactive”.

Take `C[C@@H]1[C@H](O)[C@@H](C)/C=C/C=C\C=C\C=C\C=C\C=C\C=C\[C@H](O[C@@H]2O[C@H](C)[C@@H](O)[C@H](N)[C@@H]2O)C[C@@H]2O[C@](O)(C[C@@H](O)C[C@@H](O)[C@H](O)CC[C@@H](O)C[C@@H](O)CC(=O)O[C@H]1C)C[C@H](O)[C@H]2C(=O)O` (stereo in doubt): the Potency is 61.1 µM (active).

Consider `O=C(O)c1ccc(O)cc1O`, for which the Potency entry was “inactive”.

For `CN1C(CSCC(F)(F)F)Nc2cc(Cl)c(S(N)(=O)=O)cc2S1(=O)=O` (stereo not given), the Potency entry is “inactive”.

For the molecule `CCCCOC(=O)CCCCC(=O)OCCCC`, the Potency entry is “inactive”.

With `O=C(Nc1ccc(C(=O)O)c(O)c1)c1ccccc1`, the Potency result is “inactive”.

Turning to `Cc1ccc(N(CCO)CCO)cc1`, the Potency result was “inactive”.

As to `CC(=O)NCCO`, the Potency result is “inactive”.

With `Cc1c(C2(c3cc(Br)c(O)c(Br)c3C)OS(=O)(=O)c3ccccc32)cc(Br)c(O)c1Br`, the Potency is 23.6 µM (active).

For `C=Cc1ccc(OC(C)=O)cc1`, the Potency entry is “inactive”.

As for `Cc1ccc2c(c1)CCCN2`, the Potency entry was “inactive”.

For the molecule `CC(C)COC(=O)c1ccc(O)cc1`, the Potency result was “inactive”.

Consider `CSSc1ccoc1C`, for which the Potency result is “inactive”.

As for `Cc1ccc(Cl)cc1N`, the Potency result was “inactive”.

Turning to `C[C@@H]1C[C@H]2[C@@H]3CCC4=CC(=O)C=C[C@]4(C)[C@@]3(F)[C@@H](O)C[C@]2(C)[C@@]1(O)C(=O)COP(=O)(O)O`, the Potency result is “inactive”.

Regarding `Cc1ccc2c(c1[N+](=O)[O-])C(=O)c1ccccc1C2=O`, the Potency result is “inactive”.

With `CC(C)(C(=O)c1cccnc1)c1cccnc1`, the Potency result is “inactive”.

The values are drawn from PubChem BioAssay (Tox21).
